Assay [1] in a line: optical density shifts of acrAB sulA E. coli – strain DRC41, OD650, 48 h, E. coli filamentation inducer project, primary screen (AID 1152).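 Note: E. coli MC1000 strain DRC41 lacking acrAB efflux pump and sulA.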 The note with it: higher = more signal, called active from +8 up or from −8 down.
Assay [2] is described as follows: probe aLefty1 binding on compound microarray – biochemical, small-molecule microarray, 635/667 nm fluorescence, primary screen (AID 1153).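 Note: score merges spot fluorescence with signal-to-noise ratio from the scanned slide images.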 The note with it: higher = more signal.
Assay [3] in a line: plasmodial surface anion channel blockers, osmotic lysis – cell-based, P. falciparum Indochina, OD700, 1 h, primary screen (AID 1154). The settings on record: P. falciparum Indochina infected RBC osmotic lysis, higher = more signal, called active from +8 up or from −8 down.
Assay [4] in a line: plasmodial surface anion channel blockers, osmotic lysis – cell-based, P. falciparum Indochina, OD700, 2 h, primary screen (AID 1155).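 Note: lysis reports solute entry through the parasite surface anion channel PSAC.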 The note with it: P. falciparum Indochina infected erythrocytes, higher = more signal, called active from +8 up or from −8 down.
The nature of assay [5]: changes in parasitized red cell lysis, either direction – P. falciparum Indochina, OD700, 3 h, PSAC antagonist project, primary screen (AID 1156). The settings on record: P. falciparum-infected erythrocytes, osmotic lysis, higher = more signal, called active from +8 up or from −8 down.
Assay [6] is described as follows: plasmodial surface anion channel blockers, osmotic lysis – cell-based, P. falciparum Indochina, OD700, 18 h, primary screen (AID 1157). The note with it: P. falciparum Indochina infected erythrocytes, osmotic lysis OD700, 18 h; higher = more signal, called active from +8 up or from −8 down.
Assay [7] is described as follows: S6 kinase pathway phospho-S6 level changes – cell-based, A549, cytoblot, luminescence, serum-stimulated, primary screen (AID 1158).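 Note: serum-stimulated A549 lung adenocarcinoma cells; signal is phosphorylated S6 detected by cytoblot immunostaining with HRP secondary.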 The settings on record: 5 h, higher = more signal.
Assay [8] has as its target NADPH oxidase 2 (Homo sapiens) (UniProt P04839). The assay can be described thus: compounds shifting NOX2 Amplex Red fluorescence – cell-based, HEK293-NOX2, PMA-stimulated, NOX inhibitor project, primary screen (AID 1159). Note: test concentration not given here. The note with it: 45 min, higher = more signal, called active from +8 up or from −8 down.
In assay [9] the target is NADPH oxidase 4 (Homo sapiens) (UniProt Q9NPH5). The experiment in a line: compounds shifting NOX4 Amplex Red fluorescence – cell-based, HEK293-NOX4, tetracycline-induced, NOX inhibitor project, primary screen (AID 1160). The note with it: HEK293-NOX4, Amplex Red H2O2 fluorescence, 45 min; higher = more signal, called active from +8 up or from −8 down.
Chain of NADPH oxidase 4 (Homo sapiens) (Q9NPH5 whole entry, looked up): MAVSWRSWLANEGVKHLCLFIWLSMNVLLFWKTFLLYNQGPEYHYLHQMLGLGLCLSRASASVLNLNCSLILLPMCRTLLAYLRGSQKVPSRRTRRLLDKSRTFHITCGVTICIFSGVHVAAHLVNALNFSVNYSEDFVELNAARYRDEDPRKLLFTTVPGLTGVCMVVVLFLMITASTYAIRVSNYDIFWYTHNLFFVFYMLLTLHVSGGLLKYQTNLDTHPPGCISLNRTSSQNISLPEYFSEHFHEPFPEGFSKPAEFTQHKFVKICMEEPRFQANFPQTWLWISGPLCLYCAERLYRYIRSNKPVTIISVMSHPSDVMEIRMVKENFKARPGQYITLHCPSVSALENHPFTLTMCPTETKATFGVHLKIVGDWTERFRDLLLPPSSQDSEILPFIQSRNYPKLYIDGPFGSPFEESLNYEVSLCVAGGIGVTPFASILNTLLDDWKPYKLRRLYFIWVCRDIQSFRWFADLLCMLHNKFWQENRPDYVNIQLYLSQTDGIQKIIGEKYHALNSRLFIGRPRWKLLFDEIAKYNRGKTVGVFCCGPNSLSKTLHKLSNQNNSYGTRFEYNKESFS
The target of assay [10] is NADPH oxidase 5 (Homo sapiens) (UniProt Q96PH1). The experiment in a line: compounds shifting NOX5 Amplex Red fluorescence – cell-based, HEK293-NOX5, NOX inhibitor project, primary screen (AID 1161). The settings on record: HEK293-NOX5, ionomycin, 45 min, higher = more signal.
Chain of NADPH oxidase 5 (Homo sapiens) (Q96PH1 whole entry, looked up): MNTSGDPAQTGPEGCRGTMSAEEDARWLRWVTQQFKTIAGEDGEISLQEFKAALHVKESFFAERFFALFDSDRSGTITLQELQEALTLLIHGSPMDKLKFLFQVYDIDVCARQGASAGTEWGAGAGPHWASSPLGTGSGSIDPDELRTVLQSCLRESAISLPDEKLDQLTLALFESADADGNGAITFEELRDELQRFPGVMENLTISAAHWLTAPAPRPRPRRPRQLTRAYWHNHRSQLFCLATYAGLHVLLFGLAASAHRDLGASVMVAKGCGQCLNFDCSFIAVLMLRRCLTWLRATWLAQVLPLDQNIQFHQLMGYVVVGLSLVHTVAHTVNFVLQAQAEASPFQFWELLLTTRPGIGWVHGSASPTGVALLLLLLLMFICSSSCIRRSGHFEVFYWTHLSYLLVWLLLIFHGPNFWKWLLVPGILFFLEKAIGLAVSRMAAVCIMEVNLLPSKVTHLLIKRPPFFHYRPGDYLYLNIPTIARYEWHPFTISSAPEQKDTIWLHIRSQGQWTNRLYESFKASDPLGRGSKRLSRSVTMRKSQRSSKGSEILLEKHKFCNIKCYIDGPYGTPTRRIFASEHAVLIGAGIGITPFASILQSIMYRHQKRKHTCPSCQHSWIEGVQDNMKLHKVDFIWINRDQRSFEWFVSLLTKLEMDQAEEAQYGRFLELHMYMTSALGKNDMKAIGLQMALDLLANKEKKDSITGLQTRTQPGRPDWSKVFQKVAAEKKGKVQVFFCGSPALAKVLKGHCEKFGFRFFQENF
The nature of assay [11]: compound effects on lung adenocarcinoma cell viability – A549, calcein-AM fluorescence, 48 h, basal, profiling panel (AID 1162). Note: test concentration not given here. The note with it: higher = more signal.
Assay [12] can be described thus: compound effects on differentiated 3T3-L1 adipocyte viability – cell-based, 3T3-L1 adipocytes, calcein-AM fluorescence, 48 h, basal, profiling panel (AID 1163). Note: test concentration not given here. The settings on record: 3T3-L1 adipocytes viability, higher = more signal.
Assay [13] can be described thus: compound effects on hepatocellular carcinoma cell viability – HepG2, calcein-AM fluorescence, 48 h, basal, profiling panel (AID 1164). Note: test concentration not given here. The note with it: higher = more signal.
A short description of assay [14]: compound effects on multiple myeloma cell viability – MM1S, calcein-AM fluorescence, 48 h, basal, profiling panel (AID 1165).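 Note: viability of MM1S multiple myeloma cells under basal unstimulated conditions; test concentration not given here.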 The settings on record: higher = more signal.
Assay [15] in a line: calcein-AM signal in unstimulated myeloma cells – cell-based, calcein-AM fluorescence, 48 h, PK04 Diversity Set, profiling panel (AID 1166).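 Note: cells grown under basal conditions without added stimulus; test concentration not given here.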 The settings on record: RPMI8226 myeloma viability, higher = more signal.
Assay [16] can be described thus: JC-1 mitochondrial signal, unstimulated HepG2 cells – cell-based, JC-1 fluorescence, 24 h, 100 nL compound, profiling panel (AID 1167). Note: test concentration not given here. The settings on record: HepG2 mitochondrial potential, higher = more signal.
A short description of assay [17]: JC-1 mitochondrial signal, unstimulated adipocytes – cell-based, JC-1 fluorescence, 3T3-L1 adipocytes, 24 h, 100 nL compound, profiling panel (AID 1168). Note: test concentration not given here. The note with it: JC-1 mitochondrial fluorescence, higher = more signal, called active from +8 up or from −8 down.
The nature of assay [18]: JC-1 mitochondrial signal, unstimulated myeloma cells – cell-based, JC-1 fluorescence, RPMI8226, 24 h, 100 nL compound, profiling panel (AID 1169). Note: test concentration not given here. The note with it: JC-1 mitochondrial potential fluorescence, higher = more signal.
The nature of assay [19]: JC-1 mitochondrial signal, unstimulated MM1S myeloma – cell-based, JC-1 fluorescence, 24 h, 100 nL compound, profiling panel (AID 1170). Note: test concentration not given here. The note with it: MM1S mitochondrial potential, higher = more signal.
A short description of assay [20]: resazurin metabolic signal in A549 cells – cell-based, resazurin fluorescence, 24 h, PK04 Diversity Set, profiling panel (AID 1171). Note: test concentration not given here. The note with it: A549 viability, higher = more signal, called active from +8 up or from −8 down.

Activity calls are given as the source filed them.

Chain of NADPH oxidase 2 (Homo sapiens) (P04839 whole entry, looked up): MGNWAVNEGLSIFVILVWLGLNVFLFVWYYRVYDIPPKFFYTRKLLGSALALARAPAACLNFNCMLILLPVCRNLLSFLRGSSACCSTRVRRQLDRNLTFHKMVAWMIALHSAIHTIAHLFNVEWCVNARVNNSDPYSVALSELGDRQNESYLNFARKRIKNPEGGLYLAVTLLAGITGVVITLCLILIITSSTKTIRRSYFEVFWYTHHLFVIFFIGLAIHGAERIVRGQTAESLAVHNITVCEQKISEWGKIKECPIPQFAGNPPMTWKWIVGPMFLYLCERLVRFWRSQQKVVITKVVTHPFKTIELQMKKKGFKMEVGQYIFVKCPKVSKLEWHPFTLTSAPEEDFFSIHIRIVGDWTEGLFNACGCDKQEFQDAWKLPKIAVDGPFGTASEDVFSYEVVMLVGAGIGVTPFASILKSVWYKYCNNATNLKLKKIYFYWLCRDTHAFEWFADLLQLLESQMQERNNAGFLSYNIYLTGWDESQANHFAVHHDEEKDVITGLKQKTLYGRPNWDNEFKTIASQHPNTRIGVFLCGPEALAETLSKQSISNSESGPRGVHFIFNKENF

Consider `COC(=O)[C@@]1(Cc2ccccc2)[C@H]2c3cc(C(=O)N4CCCC4)n(C[C@H](O)CO)c3C[C@H]2CN1C(=O)c1ccccc1`, for which the z-score was -1.22 (inactive) in assay [1]; 0.975 (inactive) in assay [3]; 0.192 (inactive) in assay [4]; 0.218 (inactive) in assay [5]; 0.592 (inactive) in assay [6]; -0.26 in assay [7]. Further, the z-score in [8] was 0.223 (inactive); in assay [9], -0.303 (inactive); in [10], -1.45; in [11], -1.11; in assay [12], -0.154; in assay [13] it was 0.0709. Besides, the z-score was 0.37 in assay [14]; 0.302 in [15]; 0.438 in assay [16]; -0.128 (inactive) in assay [17]; -0.0296 in assay [18]; -0.3 in assay [19]. Also, the z-score in assay [20] is -0.63 (inactive). The same molecule had a composite z-score in [2] of -0.165.
For `O=C1OCC=C[C@H]2OC34C=CCN(c5ccc(Cl)cc5)C(=O)[C@H]3N(CCCCCO)C(=O)[C@@H]4[C@@H]12` (stereo not given in full), the z-score in assay [1] is 0.553 (inactive); in assay [3], 2.47 (inactive); in [4], 0.622 (inactive); in [5] it was 0.871 (inactive); in assay [6], 0.502 (inactive); in [7], -0.646. The z-score in [8] was 1.95 (inactive); in assay [9], 0.525 (inactive); in [10] it was 2.87; in assay [11], -0.746; in assay [12], 0.699; in [13] it was -0.231. Besides, the z-score in assay [14] was 0.733; in assay [15], 0.707; in assay [16] it was -0.26; in assay [17] it was 0.37 (inactive); in [18] it was 0.536; in assay [19], 1.35. The z-score in assay [20] is -0.283 (inactive). In assay [2], this molecule yielded a composite z-score of 0.0927.
As for `COc1cc(CO)cc(I)c1O[C@H]1C=C(C(=O)NCCO)C[C@@H](N(Cc2ccc(F)cc2)C(=O)C2CCCO2)[C@@H]1O` (stereo not given in full), the z-score in assay [1] was 3.54 (inactive); in [3], 1.92 (inactive); in assay [4] it was 0.581 (inactive); in assay [5], 1.03 (inactive); in assay [6] it was 0.23 (inactive); in [7], -0.0981. In addition, the z-score in assay [8] was 0.0499 (inactive); in assay [9], 0.93 (inactive); in assay [10], 0.73; in assay [11] it was 0.656; in [12] it was 0.284; in [13] it was 0.364. In addition, the z-score in assay [14] was 0.87; in assay [15] it was 0.577; in [16], 1.04; in [17], 0.195 (inactive); in assay [18], -0.899; in [19], 0.578. Also, in [20], the z-score was -0.409 (inactive). This molecule also came in with a composite z-score in assay [2] of -0.147.
Take `COc1ccccc1CN1C(=O)c2ccccc2[C@](Cc2ccccc2I)(C(=O)NC(C)C)[C@@H]1c1ccc(CO)cc1`: the z-score is 0.646 (inactive) in assay [1]; 4.1 (inactive) in assay [3]; 0.644 (inactive) in assay [4]; 0.632 (inactive) in [5]; 0.621 (inactive) in [6]; 0.0569 in [7]. Further, the z-score was -2.12 (inactive) in [8]; 0.143 (inactive) in [9]; -2.1 in [10]; 0.312 in [11]; 0.771 in [12]; -0.185 in assay [13]. The z-score is -1.38 in assay [14]; -2.99 in assay [15]; 1.63 in assay [16]; -0.0467 (inactive) in [17]; -0.507 in assay [18]; -1.82 in assay [19]. Also, in assay [20], the z-score is -0.306 (inactive). Also, the composite z-score in [2] stood at 0.0494.
With `CC(C)(C)OC(=O)CC[C@]1(C(=O)O)N=C(c2ccc(OCCCO)cc2)O[C@H]1c1ccccc1`, the z-score in [1] was 1.11 (inactive); in assay [3] it was 11.9 (active); in assay [4], 1.08 (inactive); in [5] it was -0.0867 (inactive); in assay [6], -0.284 (inactive); in [7] it was 0.733. In addition, the z-score in assay [8] is 0.643 (inactive); in [9], 0.228 (inactive); in assay [10] it was 1.68; in [11], -0.078; in assay [12] it was 0.155; in assay [13], -0.0903. Besides, the z-score is 0.55 in assay [14]; -0.135 in assay [15]; 0.367 in assay [16]; 0.721 (inactive) in assay [17]; -0.0713 in assay [18]; -0.513 in assay [19]. In addition, the z-score in assay [20] was 0.16 (inactive). Further, the composite z-score in assay [2] is -0.362.
As to `CCOC(=O)C[C@H]1[C@H](OC(=O)Cc2ccc3c(c2)OCO3)[C@@H](NC(=O)C2CCCCC2)c2cc(OCCCO)ccc2N1C(=O)c1ccc2ccccc2n1`, the z-score was 0.699 (inactive) in assay [1]; 1.88 (inactive) in assay [3]; -0.954 (inactive) in assay [4]; -0.13 (inactive) in [5]; -2.2 (inactive) in [6]; 1.17 in assay [7]. For the same molecule, the z-score in assay [8] is -1.86 (inactive); in assay [9], 0.214 (inactive); in [10], -2.62; in assay [11] it was 0.177; in [12], 1.72; in assay [13] it was 0.726. Also, the z-score in assay [14] was 0.435; in assay [15], -1.18; in assay [16], -2.42; in [17], 0.436 (inactive); in assay [18], 0.602; in assay [19], -0.703. In assay [20], the z-score was 0.125 (inactive). The composite z-score in assay [2] was -0.106.
In the case of `C=CCOC(=O)[C@@H]1[C@H]2C(=O)O[C@H](c3ccccc3)[C@H](c3ccccc3)N2[C@H](c2ccc(OCCOC(=O)[C@H]3C[C@H]4C(=O)N[C@@H](CC(C)C)C(=O)N4[C@H]3c3ccc(O)cc3)cc2)[C@@]12C(=O)Nc1ccc(I)cc12`, the z-score in assay [1] was 0.715 (inactive); in assay [3] it was 2.42 (inactive); in [4], 1.47 (inactive); in assay [5] it was 0.946 (inactive); in assay [6], 0.792 (inactive); in assay [7], 0.171. Besides, the z-score in [8] was 1.75 (inactive); in [9], 1.66 (inactive); in assay [10], 1.36; in assay [11] it was 0.15; in assay [12], 0.325; in [13] it was 1.02. For the same molecule, the z-score is 0.38 in assay [14]; 1.08 in assay [15]; -0.227 in assay [16]; 3.06 (inactive) in [17]; -0.952 in assay [18]; -0.838 in assay [19]. In [20], the z-score is -0.0756 (inactive). Further, the composite z-score in [2] amounted to 0.0278.

The values are drawn from PubChem BioAssay.
